# Legend:
# Assay in all cases: DAPPL (digital affinity profiling via proximity ligation, sequencing); 10 mM Tris-HCl pH 7.5, 50 mM NaCl, 1 mM DTT, 4% glycerol, room temperature, 30 min; GST-TFs on glutathione beads, 16-mer random dsDNA library, 0.1% formaldehyde crosslink after washing; high values mean tight binding
# [1] = molecular target: T1, FLI1 (Homo sapiens, UniProt Q01543 1-452); settings: protein: recombinant; tags: N-terminal GST; dsDNA, one strand shown
# T1 sequence: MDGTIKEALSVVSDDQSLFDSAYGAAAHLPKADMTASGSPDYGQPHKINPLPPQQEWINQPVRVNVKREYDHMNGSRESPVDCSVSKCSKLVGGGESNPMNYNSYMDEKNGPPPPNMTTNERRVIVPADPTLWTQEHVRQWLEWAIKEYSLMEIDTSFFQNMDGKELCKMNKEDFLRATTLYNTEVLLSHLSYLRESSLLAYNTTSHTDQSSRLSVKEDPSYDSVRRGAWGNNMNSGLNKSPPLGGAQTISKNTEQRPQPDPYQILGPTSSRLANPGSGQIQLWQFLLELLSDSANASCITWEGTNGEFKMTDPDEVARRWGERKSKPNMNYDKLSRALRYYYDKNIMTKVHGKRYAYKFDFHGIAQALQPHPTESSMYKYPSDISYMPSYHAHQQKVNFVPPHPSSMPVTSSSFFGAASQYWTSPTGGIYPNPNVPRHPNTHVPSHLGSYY
# Outline: (§1)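 A tag-only sample was pooled with DNA-barcoded human transcription factors that had been expressed in yeast as GST fusions and captured on glutathione beads. The pools were incubated for 30 min at room temperature with 200 nmole of a random double-stranded 16-mer DNA library in Tris/NaCl/DTT/glycerol buffer, then washed, crosslinked with 0.1% formaldehyde, proximity-ligated (BsaI/T4 ligase, 1 h, 37 °C), PCR-amplified and sequenced on an Illumina NextSeq500. Binding signal is each hexamer's read frequency for a factor divided by its frequency for the tag-only sample.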
# [2] = molecular target: T2, ELK1 (Homo sapiens, UniProt P19419 1-428); settings: protein: recombinant; tags: N-terminal GST; dsDNA, one strand shown
# T2 sequence: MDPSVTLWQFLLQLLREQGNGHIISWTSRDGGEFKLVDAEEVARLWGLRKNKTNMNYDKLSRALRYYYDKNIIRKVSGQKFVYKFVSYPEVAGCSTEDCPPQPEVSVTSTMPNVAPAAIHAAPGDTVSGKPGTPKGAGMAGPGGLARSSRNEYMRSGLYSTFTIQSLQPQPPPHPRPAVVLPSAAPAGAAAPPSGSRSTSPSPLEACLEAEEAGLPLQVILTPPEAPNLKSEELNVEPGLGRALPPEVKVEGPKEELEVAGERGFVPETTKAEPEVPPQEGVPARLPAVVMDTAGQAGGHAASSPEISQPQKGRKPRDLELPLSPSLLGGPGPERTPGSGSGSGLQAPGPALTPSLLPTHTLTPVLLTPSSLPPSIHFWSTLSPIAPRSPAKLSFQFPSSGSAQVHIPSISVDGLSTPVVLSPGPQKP
# Outline: as §1
# [3] = molecular target: T3, GABPA (Homo sapiens, UniProt Q06546 1-454); settings: protein: recombinant; tags: N-terminal GST; dsDNA, one strand shown
# T3 sequence: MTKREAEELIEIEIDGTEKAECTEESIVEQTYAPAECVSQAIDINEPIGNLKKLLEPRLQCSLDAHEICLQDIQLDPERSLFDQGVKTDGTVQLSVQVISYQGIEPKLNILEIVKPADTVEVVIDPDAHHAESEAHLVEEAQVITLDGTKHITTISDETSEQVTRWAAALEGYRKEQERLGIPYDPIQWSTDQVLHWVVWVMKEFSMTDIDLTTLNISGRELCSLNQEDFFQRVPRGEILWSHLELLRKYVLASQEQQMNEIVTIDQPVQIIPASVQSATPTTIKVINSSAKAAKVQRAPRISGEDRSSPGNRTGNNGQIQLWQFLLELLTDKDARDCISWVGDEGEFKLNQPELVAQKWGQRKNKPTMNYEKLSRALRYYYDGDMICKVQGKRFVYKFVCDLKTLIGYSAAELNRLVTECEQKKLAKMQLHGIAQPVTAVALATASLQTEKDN
# Outline: as §1
# [4] = molecular target: T4, ERG (Homo sapiens, UniProt P11308 1-479); settings: protein: recombinant; tags: N-terminal GST; dsDNA, one strand shown
# T4 sequence: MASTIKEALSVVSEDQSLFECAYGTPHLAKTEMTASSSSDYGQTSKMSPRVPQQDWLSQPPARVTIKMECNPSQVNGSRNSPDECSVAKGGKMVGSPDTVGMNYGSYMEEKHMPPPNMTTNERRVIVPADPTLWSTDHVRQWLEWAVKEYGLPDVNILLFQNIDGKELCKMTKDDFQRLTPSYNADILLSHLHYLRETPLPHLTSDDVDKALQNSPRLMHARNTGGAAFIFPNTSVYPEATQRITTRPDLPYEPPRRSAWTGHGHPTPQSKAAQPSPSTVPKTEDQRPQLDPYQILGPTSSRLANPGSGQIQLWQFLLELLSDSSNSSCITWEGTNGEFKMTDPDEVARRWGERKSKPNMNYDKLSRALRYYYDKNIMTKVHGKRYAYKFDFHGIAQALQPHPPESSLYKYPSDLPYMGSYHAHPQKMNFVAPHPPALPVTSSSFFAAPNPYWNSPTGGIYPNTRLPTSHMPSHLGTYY
# Outline: as §1
# [5] = molecular target: ELF1 (Homo sapiens, UniProt P32519 1-619); settings: protein: recombinant; tags: N-terminal GST; dsDNA, one strand shown
# Outline: as §1
# [6] = molecular target: T5, EHF (Homo sapiens, UniProt Q9NZC4 1-300); settings: protein: recombinant; tags: N-terminal GST; dsDNA, one strand shown
# T5 sequence: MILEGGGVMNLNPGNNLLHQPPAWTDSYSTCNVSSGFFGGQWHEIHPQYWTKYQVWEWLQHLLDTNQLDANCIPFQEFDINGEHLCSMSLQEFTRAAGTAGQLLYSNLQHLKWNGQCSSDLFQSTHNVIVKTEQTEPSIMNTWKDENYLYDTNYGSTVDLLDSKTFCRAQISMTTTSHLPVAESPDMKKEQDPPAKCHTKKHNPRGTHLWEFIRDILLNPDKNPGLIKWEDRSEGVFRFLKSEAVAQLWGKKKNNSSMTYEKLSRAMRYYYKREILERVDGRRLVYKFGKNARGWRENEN
# Outline: as §1
# [7] = molecular target: SPI1 (Homo sapiens, UniProt P17947 1-270); settings: protein: recombinant; tags: N-terminal GST; dsDNA, one strand shown
# Outline: as §1
# [8] = molecular target: SPIB (Homo sapiens, UniProt Q01892 1-262); settings: protein: recombinant; tags: N-terminal GST; dsDNA, one strand shown
# Outline: as §1
# [9] = molecular target: T6, ELK3 (Homo sapiens, UniProt P41970 1-407); settings: protein: recombinant; tags: N-terminal GST; dsDNA, one strand shown
# T6 sequence: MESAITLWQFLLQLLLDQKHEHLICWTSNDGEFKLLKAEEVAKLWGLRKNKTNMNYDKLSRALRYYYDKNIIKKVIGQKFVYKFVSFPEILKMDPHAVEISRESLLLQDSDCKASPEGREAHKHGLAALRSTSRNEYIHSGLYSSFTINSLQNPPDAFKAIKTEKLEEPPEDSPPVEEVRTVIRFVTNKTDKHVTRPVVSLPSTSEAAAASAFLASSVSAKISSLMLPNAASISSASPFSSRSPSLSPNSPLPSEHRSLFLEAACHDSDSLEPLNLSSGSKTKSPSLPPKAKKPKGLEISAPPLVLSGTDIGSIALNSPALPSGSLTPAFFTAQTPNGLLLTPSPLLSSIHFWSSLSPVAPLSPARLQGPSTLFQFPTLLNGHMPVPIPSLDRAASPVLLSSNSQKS
# Outline: as §1
# [10] = molecular target: T7, FEV (Homo sapiens, UniProt Q99581 1-238); settings: protein: recombinant; tags: N-terminal GST; dsDNA, one strand shown
# T7 sequence: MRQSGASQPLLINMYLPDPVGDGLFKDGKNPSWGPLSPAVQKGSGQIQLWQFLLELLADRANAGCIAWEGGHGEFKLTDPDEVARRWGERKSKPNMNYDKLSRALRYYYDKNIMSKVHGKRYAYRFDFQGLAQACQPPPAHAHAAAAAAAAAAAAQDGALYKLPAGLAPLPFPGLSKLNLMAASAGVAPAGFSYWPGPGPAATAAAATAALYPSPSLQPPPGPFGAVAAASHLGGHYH
# Outline: as §1
# [11] = molecular target: ETV5 (Homo sapiens, UniProt P41161 1-510); settings: protein: recombinant; tags: N-terminal GST; dsDNA, one strand shown
# Outline: as §1
# [12] = molecular target: HSF1 (Homo sapiens, UniProt Q00613 1-529); settings: protein: recombinant; tags: N-terminal GST; chain copies: 3; dsDNA, one strand shown
# Outline: as §1
# [13] = molecular target: T8, SPIC (Homo sapiens, UniProt Q8N5J4 1-248); settings: protein: recombinant; tags: N-terminal GST; dsDNA, one strand shown
# T8 sequence: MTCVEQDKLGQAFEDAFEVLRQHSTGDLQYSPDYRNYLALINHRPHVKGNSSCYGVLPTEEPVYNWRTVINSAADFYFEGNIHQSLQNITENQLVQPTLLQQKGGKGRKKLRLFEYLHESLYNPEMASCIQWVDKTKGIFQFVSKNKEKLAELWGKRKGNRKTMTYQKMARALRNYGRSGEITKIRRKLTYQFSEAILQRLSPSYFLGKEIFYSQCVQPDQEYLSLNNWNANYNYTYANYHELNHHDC
# Outline: as §1
# [14] = molecular target: ELF4 (Homo sapiens, UniProt Q99607 1-663); settings: protein: recombinant; tags: N-terminal GST; dsDNA, one strand shown
# Outline: as §1
# [15] = molecular target: T9, ELK4 (Homo sapiens, UniProt P28324-2 1-405); settings: protein: recombinant; tags: N-terminal GST; dsDNA, one strand shown
# T9 sequence: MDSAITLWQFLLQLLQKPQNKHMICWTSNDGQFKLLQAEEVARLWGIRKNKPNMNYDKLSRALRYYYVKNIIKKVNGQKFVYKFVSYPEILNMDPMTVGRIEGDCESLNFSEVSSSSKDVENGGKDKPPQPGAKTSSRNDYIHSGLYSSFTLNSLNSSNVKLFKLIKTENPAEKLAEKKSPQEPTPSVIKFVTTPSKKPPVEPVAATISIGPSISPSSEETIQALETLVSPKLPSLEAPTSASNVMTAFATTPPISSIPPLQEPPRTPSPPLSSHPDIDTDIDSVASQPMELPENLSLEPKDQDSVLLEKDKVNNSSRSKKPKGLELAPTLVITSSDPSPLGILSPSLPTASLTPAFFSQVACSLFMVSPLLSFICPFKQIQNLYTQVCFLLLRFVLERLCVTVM
# Outline: as §1
# [16] = molecular target: T10, ETV2 (Homo sapiens, UniProt O00321 1-342); settings: protein: recombinant; tags: N-terminal GST; dsDNA, one strand shown
# T10 sequence: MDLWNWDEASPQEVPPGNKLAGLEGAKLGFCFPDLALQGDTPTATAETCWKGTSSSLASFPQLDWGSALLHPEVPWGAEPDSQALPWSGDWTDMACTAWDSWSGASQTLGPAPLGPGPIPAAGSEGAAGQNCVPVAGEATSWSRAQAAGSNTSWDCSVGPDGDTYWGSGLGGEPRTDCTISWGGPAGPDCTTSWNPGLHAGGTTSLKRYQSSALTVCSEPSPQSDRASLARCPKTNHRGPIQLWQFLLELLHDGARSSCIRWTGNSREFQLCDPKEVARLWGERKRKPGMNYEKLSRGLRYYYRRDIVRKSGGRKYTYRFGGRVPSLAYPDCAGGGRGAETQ
# Outline: as §1
# [17] = molecular target: T11, ELF3 (Homo sapiens, UniProt P78545 1-371); settings: protein: recombinant; tags: N-terminal GST; dsDNA, one strand shown
# T11 sequence: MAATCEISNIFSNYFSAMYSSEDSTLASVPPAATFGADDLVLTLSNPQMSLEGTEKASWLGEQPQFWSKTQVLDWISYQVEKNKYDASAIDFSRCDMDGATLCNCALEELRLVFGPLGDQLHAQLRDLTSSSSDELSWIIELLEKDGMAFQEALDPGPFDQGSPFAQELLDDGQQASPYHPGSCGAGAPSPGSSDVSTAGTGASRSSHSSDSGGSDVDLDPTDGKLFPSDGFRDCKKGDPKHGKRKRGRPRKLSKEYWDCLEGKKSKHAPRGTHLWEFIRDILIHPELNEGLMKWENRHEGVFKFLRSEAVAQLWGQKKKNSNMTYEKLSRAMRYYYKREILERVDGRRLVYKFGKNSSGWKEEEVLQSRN
# Outline: as §1
# [18] = molecular target: CRX (Homo sapiens, UniProt O43186 1-299); settings: protein: recombinant; tags: N-terminal GST; dsDNA, one strand shown
# Outline: as §1
# [19] = molecular target: ETV1 (Homo sapiens, UniProt P50549 1-477); settings: protein: recombinant; tags: N-terminal GST; dsDNA, one strand shown
# Outline: as §1
# ELF4, sequence (Q99607 whole entry): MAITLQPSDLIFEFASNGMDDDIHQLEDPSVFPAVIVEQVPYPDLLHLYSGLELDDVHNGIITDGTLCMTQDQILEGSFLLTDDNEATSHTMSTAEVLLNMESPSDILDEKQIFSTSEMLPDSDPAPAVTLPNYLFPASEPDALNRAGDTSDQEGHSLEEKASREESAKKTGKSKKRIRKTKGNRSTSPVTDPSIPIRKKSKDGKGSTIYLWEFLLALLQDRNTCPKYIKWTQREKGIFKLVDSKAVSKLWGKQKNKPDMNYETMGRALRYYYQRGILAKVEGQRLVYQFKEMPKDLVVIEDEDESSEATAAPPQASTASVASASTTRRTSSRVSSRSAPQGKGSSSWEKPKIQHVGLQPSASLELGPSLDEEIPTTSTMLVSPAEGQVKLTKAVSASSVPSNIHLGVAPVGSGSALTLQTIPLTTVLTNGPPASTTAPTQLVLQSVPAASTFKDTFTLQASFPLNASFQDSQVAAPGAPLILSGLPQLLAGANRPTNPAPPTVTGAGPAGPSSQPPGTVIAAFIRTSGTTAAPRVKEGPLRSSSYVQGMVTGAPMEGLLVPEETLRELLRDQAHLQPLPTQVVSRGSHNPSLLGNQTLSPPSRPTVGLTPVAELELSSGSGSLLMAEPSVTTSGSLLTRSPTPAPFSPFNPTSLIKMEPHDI
# CRX, sequence (O43186 whole entry): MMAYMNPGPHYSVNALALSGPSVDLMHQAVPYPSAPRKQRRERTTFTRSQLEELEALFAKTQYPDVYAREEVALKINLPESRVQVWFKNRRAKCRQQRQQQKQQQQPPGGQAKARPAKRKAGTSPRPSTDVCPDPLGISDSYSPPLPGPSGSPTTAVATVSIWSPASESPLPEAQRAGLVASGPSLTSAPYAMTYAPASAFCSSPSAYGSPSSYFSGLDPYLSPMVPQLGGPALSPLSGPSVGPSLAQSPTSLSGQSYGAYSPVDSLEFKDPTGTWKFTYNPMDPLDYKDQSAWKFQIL
# SPIB, sequence (Q01892 whole entry): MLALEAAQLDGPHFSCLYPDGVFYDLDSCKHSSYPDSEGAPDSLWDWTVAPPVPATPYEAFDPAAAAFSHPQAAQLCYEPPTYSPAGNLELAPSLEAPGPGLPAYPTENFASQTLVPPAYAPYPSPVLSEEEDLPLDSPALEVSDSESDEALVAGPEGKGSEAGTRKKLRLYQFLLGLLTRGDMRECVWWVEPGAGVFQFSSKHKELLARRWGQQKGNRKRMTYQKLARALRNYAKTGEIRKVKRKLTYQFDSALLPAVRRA
# ETV1, sequence (P50549 whole entry): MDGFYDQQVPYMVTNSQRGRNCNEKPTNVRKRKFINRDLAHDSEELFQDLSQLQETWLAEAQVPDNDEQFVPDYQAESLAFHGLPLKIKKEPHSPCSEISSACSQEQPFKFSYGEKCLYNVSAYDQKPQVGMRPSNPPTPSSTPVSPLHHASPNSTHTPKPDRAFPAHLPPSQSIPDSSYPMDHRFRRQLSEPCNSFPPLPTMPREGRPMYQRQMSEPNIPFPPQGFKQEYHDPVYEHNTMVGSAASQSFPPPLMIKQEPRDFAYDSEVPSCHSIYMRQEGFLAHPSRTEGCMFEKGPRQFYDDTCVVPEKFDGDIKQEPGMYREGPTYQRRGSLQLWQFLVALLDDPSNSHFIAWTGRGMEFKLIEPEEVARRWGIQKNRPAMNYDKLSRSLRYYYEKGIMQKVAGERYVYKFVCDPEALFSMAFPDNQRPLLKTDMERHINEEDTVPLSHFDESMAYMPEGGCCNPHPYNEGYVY
# ELF1, sequence (P32519 whole entry): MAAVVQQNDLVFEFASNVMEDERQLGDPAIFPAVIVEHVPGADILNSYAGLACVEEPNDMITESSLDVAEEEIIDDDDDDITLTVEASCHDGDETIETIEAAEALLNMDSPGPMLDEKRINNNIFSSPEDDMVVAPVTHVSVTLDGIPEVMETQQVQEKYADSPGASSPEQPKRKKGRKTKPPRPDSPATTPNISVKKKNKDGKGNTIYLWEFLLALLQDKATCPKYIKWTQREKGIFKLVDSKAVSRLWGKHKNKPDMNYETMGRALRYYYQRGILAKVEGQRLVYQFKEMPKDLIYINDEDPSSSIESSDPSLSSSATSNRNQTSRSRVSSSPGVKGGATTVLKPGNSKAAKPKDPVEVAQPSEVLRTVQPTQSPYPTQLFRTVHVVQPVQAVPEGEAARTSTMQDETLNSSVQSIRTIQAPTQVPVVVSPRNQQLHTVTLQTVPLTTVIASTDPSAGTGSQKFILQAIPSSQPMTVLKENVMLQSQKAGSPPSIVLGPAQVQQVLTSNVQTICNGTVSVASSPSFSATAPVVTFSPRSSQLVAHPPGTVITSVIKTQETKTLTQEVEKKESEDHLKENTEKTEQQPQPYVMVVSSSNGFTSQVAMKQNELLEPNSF
# HSF1, sequence (Q00613 whole entry): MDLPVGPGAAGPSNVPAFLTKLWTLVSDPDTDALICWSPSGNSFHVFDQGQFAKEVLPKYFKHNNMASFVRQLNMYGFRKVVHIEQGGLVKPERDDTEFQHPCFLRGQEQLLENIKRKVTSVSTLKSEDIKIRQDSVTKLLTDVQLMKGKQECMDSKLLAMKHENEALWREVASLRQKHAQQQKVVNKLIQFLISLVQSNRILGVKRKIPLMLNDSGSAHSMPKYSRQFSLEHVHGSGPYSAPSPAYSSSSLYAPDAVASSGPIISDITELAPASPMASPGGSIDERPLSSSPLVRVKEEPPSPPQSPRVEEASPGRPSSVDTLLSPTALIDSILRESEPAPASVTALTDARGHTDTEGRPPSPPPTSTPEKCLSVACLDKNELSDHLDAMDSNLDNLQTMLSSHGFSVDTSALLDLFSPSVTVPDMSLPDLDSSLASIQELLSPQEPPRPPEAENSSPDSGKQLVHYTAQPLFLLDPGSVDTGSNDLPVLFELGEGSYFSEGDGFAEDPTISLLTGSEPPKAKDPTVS
# ETV5, sequence (P41161 whole entry): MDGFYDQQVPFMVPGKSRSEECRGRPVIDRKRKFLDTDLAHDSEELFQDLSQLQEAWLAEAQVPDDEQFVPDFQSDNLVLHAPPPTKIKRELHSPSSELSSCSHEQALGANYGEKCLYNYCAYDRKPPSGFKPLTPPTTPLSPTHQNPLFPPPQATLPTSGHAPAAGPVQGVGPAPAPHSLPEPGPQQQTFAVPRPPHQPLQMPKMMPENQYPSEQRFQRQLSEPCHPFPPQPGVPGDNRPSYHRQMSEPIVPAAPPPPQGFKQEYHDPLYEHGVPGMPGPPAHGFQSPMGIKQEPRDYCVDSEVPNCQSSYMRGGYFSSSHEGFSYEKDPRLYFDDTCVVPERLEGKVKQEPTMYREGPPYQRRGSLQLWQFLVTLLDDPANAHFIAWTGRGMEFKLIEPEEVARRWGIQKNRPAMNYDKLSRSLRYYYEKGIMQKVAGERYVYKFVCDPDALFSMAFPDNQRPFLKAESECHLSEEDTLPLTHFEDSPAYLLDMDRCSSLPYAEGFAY
sequence,measurement,setting,value
TTCCGA,binding signal,[1],"1.64 fold enrichment (6-mer frequency, TF over GST control)"
same,binding signal,[2],"1.62 fold enrichment (6-mer frequency, TF over GST control)"
same,binding signal,[3],"1.43 fold enrichment (6-mer frequency, TF over GST control)"
same,binding signal,[4],"1.66 fold enrichment (6-mer frequency, TF over GST control)"
same,binding signal,[5],"1.44 fold enrichment (6-mer frequency, TF over GST control)"
same,binding signal,[6],"1.71 fold enrichment (6-mer frequency, TF over GST control)"
same,binding signal,[7],"1.62 fold enrichment (6-mer frequency, TF over GST control)"
same,binding signal,[8],"1.44 fold enrichment (6-mer frequency, TF over GST control)"
same,binding signal,[9],"1.68 fold enrichment (6-mer frequency, TF over GST control)"
same,binding signal,[10],"1.81 fold enrichment (6-mer frequency, TF over GST control)"
same,binding signal,[11],"1.57 fold enrichment (6-mer frequency, TF over GST control)"
same,binding signal,[12],"1.35 fold enrichment (6-mer frequency, TF over GST control)"
same,binding signal,[13],"1.61 fold enrichment (6-mer frequency, TF over GST control)"
same,binding signal,[14],"1.44 fold enrichment (6-mer frequency, TF over GST control)"
same,binding signal,[15],"1.46 fold enrichment (6-mer frequency, TF over GST control)"
same,binding signal,[16],"1.7 fold enrichment (6-mer frequency, TF over GST control)"
same,binding signal,[17],"1.5 fold enrichment (6-mer frequency, TF over GST control)"
same,binding signal,[18],"1.19 fold enrichment (6-mer frequency, TF over GST control)"
same,binding signal,[19],"1.63 fold enrichment (6-mer frequency, TF over GST control)"
